According to the supplement of paper PMC4894684:
Counter-ions that a name gives are not always drawn. ± gives the standard deviation of the averaged measurements.

Test system: Toxoplasma gondii RH (in HFF)
Assay: parasite growth relative to the screen mean (all compounds = 100%); higher = less inhibition of parasite growth
Conditions: 5 µM; 72 h; oxygen 21 %
Summary of the method: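 Confluent human foreskin fibroblasts in 96-well plates received library compounds by pin transfer at 5 µM final, taken from 10 mM DMSO stocks. Within 2 h the cells were infected with RH β-Gal–GFP Toxoplasma at MOI 1:5 and cultured 72 h at 21% O2. A CPRG β-Gal assay read against in-plate standard curves gave parasite number, and growth is stated relative to the screen mean, where all compounds = 100%, averaged across two screens.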

Structure (SMILES) | parasite growth [%]
CC(C)N(CCC(=O)c1ccc2ccccc2c1)Cc1ccccc1 | 77.6 ± 4.8
NC(=O)CNCCC(c1ccccc1)c1ccccc1 [N20C hydrochloride] | 71.4 ± 14
O=C1C(Cl)=C(NCCN2CCOCC2)C(=O)c2ncccc21 | 25.7 ± 24
CC(Cc1ccc(O)c(O)c1)(NN)C(=O)O [(S)-(-)-Carbidopa] | 147 ± 34
Cc1nc2c(OCc3ccccc3)cccn2c1CC#N | 153 ± 7.3
CN(C)CCC=C1c2ccccc2COc2ccccc21 [Doxepin hydrochloride] | 159 ± 36
CN=c1nc(-c2ccccc2)n(-c2ccccc2)s1 | 127 ± 29
O=C(O)CCc1ccc(NCc2cccc(Oc3ccccc3)c2)cc1 | 198 ± 12
CC(C)(C(=O)O)c1ccc(C(O)CCCN2CCC(C(O)(c3ccccc3)c3ccccc3)CC2)cc1 (stereo not drawn) [Fexofenadine hydrochloride] | 122 ± 26
COc1cc(N)c(Cl)cc1C(=O)NC1CCN(CCCOc2ccc(F)cc2)CC1OC (stereo not drawn) [Cisapride] | 20.8 ± 7.1
Cc1[nH]c(/C=C2\C(=O)Nc3ccccc32)c(C)c1CCC(=O)O | 102 ± 8.8
O=C1c2ccccc2C(Cc2ccncc2)(Cc2ccncc2)c2ccccc21 [XE 991 dihydrochloride] | 34.3 ± 6.2
CCCCCCCC/C=C\CCCCCCCC(N)=O [Oleamide] | 74.8 ± 12
OCC1OC(n2cnc3c(NC4CCCC4)nc(Cl)nc32)C(O)C1O (stereo not drawn) [2-Chloro-N6-cyclopentyladenosine] | 138 ± 11
Cc1oncc1C(=O)Nc1ccc(C(F)(F)F)cc1 [Leflunomide] | 106 ± 61
CCCC[C@@H](C=O)NC(=O)[C@H](CC(C)C)NC(=O)OCc1ccccc1 [Calpeptin] | 19.9 ± 4.8
COc1cc2ncnc(Nc3ccc(F)c(Cl)c3)c2cc1OCCCN1CCOCC1 [Iressa] | 99 ± 20
COc1c(C)c2c(c(O)c1C/C=C(\C)CCC(=O)O)C(=O)OC2 [Mycophenolic acid] | < 0
CCCCC[C@H](O)/C=C/[C@H]1[C@H](O)CC(=O)[C@@H]1C/C=C\CCCC(=O)O [Prostaglandin E2] | 122 ± 1.1

Structure (SMILES) | parasite growth [%]
CCOC(=O)N1CCC(=C2c3ccc(Cl)cc3CCc3cccnc32)CC1 [Loratidine] | 112 ± 4.8
O=C1CC2(CCCC2)CC(=O)N1CCCCN1CCN(c2ncccn2)CC1 [Buspirone hydrochloride] | 171 ± 21
O=C(COc1cccc2c(=O)[nH]ccc12)c1ccccc1 | 92.69 ± 0.78
O=C1NN(C(=O)Nc2ccc(Br)cc2)[C@@H](c2ccccc2)[C@@H]1c1ccccc1 | 124.5 ± 1.1
N#Cc1ccc(NCCNCC(=O)N2CCC[C@H]2C#N)nc1 [NVP DPP 728 dihydrochloride] | 81.5 ± 3.9
CC(C)NC[C@H](O)COc1cccc2[nH]ccc12 [(S)-(-)-Pindolol] | 127 ± 20
CCCc1c(OCCCOc2ccc(OCC(=O)O)cc2)ccc(C(C)=O)c1O | 135 ± 1.4
N[C@@H](CSC(c1ccccc1)(c1ccccc1)c1ccccc1)C(=O)O [S-Trityl-L-cysteine] | 118 ± 8.6
Nc1ncnc2c1ncn2C1CCCO1 (stereo not drawn) | 70.4 ± 16
C=CC(=O)c1ccc2ccccc2c1 | 70.4 ± 7.8
OC(CCCN1CCN(c2ncc(F)cn2)CC1)c1ccc(F)cc1 (stereo not drawn) | 64.6 ± 30
Cc1cccc(C)c1NC(=O)C[N+](C)(C)C | 123 ± 18
CCN(CC)CCCC(C)Nc1nc(C)cc(Nc2ccc3nc(C)cc(N)c3c2)n1 (stereo not drawn) | 127 ± 2.7
CC(C)(C)[N+]([O-])=Cc1ccc(S(=O)(=O)O)cc1S(=O)(=O)O | 86.3 ± 26
CN/C(=N\CCSCc1nc[nH]c1C)NC#N [Cimetidine] | 118 ± 10
CC[N+](CC)(CC)CC(=O)Nc1c(C)cccc1C [QX 314 bromide] | 63.6 ± 9.3
COc1ccc(S(=O)(=O)N2c3ccc(Cl)cc3[C@](O)(c3ccccc3Cl)[C@@H]2C(=O)N2CCC[C@H]2C(N)=O)cc1OC | 144 ± 26
O=C(Nc1ccc(C(F)(F)F)cn1)N1CCN(c2ncccc2C(F)(F)F)CC1 | 135 ± 6.2
CC#C[C@]1(O)CC[C@H]2[C@@H]3CCC4=CC(=O)CCC4=C3[C@@H](c3ccc(N(C)C)cc3)C[C@@]21C [Mifepristone] | 135 ± 14
